# A selection: hits, their analogues and other compounds. The true share with any hit is near 10%.
# SARS PLpro yeast: qHTS of Yeast-based Assay for SARS-CoV PLP | actives 0.19% (n = 330,000) | Potency, µM (titrated, usually from 32.9 µM), without a hit: top-dose activity, positive = growth rescue, actives largely listed as activators | S. cerevisiae expressing SARS-CoV PLpro, growth rescue; also: 0% is about no effect; nearly all actives have a fitted effect of over 55% in size
# NS1 function inh: qHTS Assay for Inhibitors of Influenza NS1 Protein Function; Potency, µM (highest dose often 46.1 µM), for inactives: at the highest dose activity, positive = more growth; actives 0.4% (n = 270,000); also: actives are rising curves; nearly all actives have a fitted effect of over 50% in size
#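 Read-out: OD600 growth recovery of NS1-expressing budding yeast. Cells grown overnight at 30C in -URA glucose medium, washed, resuspended and diluted 1:100 in 2% galactose assay medium, pH 6.0. Same strain lacking NS1 served as positive control.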
# Pf growth 96h: Primary qHTS for delayed death inhibitors of the malarial parasite plastid, 96 hour incubation; P. falciparum luciferase reporter growth, 96 h; Potency, µM (titrated, usually from 28.7 µM), without a hit: at the highest dose activity change, negative = inhibition, most hits filed as inhibitors; actives 6.9% (n = 320,000); AID 504834, 2011; active = well fitted inhibition curve with a large enough effect; inconclusive = small, poorly fitted or top-dose-only effect, or another doubt; inactive = no such curve, though single readings can be large or run the other way; also: % is scaled to controls: 0 for no effect and ±100 for the full control effect
#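 P. falciparum expressing integrated firefly luciferase grown in erythrocytes (2% hematocrit, 0.05% parasitemia final) with compounds for 96 hours at 37 C, 5% CO2. Growth inhibition read as loss of luminescence after adding luciferase detection reagent.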
# Pf growth 48h: Primary qHTS for delayed death inhibitors of the malarial parasite plastid, 48 hour incubation. P. falciparum luciferase growth in erythrocytes, 48 h. Potency, µM (titrated, usually from 28.7 µM), inactives show at the highest dose activity change, negative = inhibition, most hits filed as inhibitors. actives 5.9% (n = 310,000). AID 504832, 2011; active = well fitted inhibition curve with a large enough effect; inconclusive = small, poorly fitted or top-dose-only effect, or another doubt; inactive = no such curve, though single readings can be large or run the other way; also: % is scaled to controls: 0 for no effect and ±100 for the full control effect
#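 Here the parasites carry a stable luciferase gene and grow inside erythrocytes in Albumax-based RPMI medium with compound for one erythrocytic cycle. Activity is scored as loss of luminescent signal.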
# Active calls of the source: *; ? = inconclusive; · = no result given; [ ] = remark or other dose. Unless noted, calls follow the shape of the full dose curve. Potency is read from the fitted curve at half-maximal effect.
SMILES,SARS PLpro yeast,NS1 function inh,Pf growth 96h,Pf growth 48h
O=C(c1cc2ccccc2oc1=O)N(Cc1ccccc1F)C1CCS(=O)(=O)C1 (stereo unspecified),4%,1%,5.2µM*,19%
O=C(C1CC(=O)N(c2ccc(Cl)cc2)C1)N1CCC(c2nc3ccccc3[nH]2)CC1 (stereo unspecified),0%,·,?,10µM*
COc1cc(C2c3c(oc4c(C)cc(C)cc4c3=O)C(=O)N2Cc2cccnc2)cc(OC)c1OC (stereo unspecified),·,-17%,·,·
FC(F)(F)c1cccc(/C=N/NC(=S)NC2CCCCC2)c1,-1%,·,?,?
Cc1cc(Nc2c(C)n(C)n(-c3ccccc3)c2=O)n2c(nc3ccccc32)c1C#N,0%,-6%,·,-26%
COc1cc(NC(=O)c2cc3cccc(OC)c3o2)cc(C(=O)Nc2cccc(C(F)(F)F)c2)c1,1%,3%,10µM*,13µM*
COc1ccc(OC)c(CC(=O)N2CCc3cc(OC)c(OC)cc3C2)c1,-1%,1%,-8%,6%
O=C(NN=C1CCCC1)c1[nH]c2ccc(Cl)cc2c1-c1ccccc1,1%,22%,13µM*,?
N#CC1=C(N)NC(SCC(=O)Nc2ccccc2)=C(C#N)C12CCCC2,-1%,-5%,23%,1.7µM*
Cc1cccc(OCCCC(=O)N2CCCCCC2)c1C,-2%,-19%,?,14%
Cc1ccc(NC(=O)NC(=O)CN2CCCC2c2ccc3c(c2)OCCO3)cc1C (stereo unspecified),-5%,·,?,3%
CCN1C(=O)[C@H]2[C@@H](c3ccc(C)cc3)N3C(=O)N(c4cccc(Cl)c4)C(=O)[C@@]3(CC(C)C)[C@H]2C1=O,-4%,·,8.3µM*,?
Cc1ccc(C)c(SCC(=O)Nc2cccc(S(=O)(=O)NC3=NCCCCC3)c2)c1,3%,-14%,-26%,10%
CC(Oc1ccc(F)cc1)C(=O)Nc1nc(-c2ccccn2)cs1 (stereo unspecified),·,·,2.3µM*,2.6µM*
COc1ccc(C2=Nn3c(nnc3-c3ccccc3F)SC2)cc1OCC1CC1,-5%,·,·,·
CCOC(=O)[C@H]1[C@H]2COc3cc(OC)ccc3[C@@H]2N2C(=O)CN(Cc3ccccc3)C(=O)[C@@]12C,3%,·,?,?
CC1CCc2c(sc3nc(CN4CCOCC4)nc(NS(=O)(=O)c4cccc([N+](=O)[O-])c4)c23)C1 (stereo unspecified),-36%,17%,13µM*,·
CC(C)CC1c2[nH]c3ccccc3c2CCN1C(=O)c1cnccn1 (stereo unspecified),1%,1%,?,?
COc1ccc(CNC(=O)Cn2c(=O)n(CC(=O)N3CCCCC3)c(=O)c3sccc32)cc1,0%,-1%,?,?
N#Cc1cc([N+](=O)[O-])cnc1Nc1ccccc1,3%,11%,16%,10%
O=C(NCCS(=O)(=O)c1ccc(Br)cc1)c1c(F)cccc1F,·,3%,30%,3%
O=C(NN=C1CCN(Cc2ccccc2)CC1)c1cc(Br)ccc1O,-9%,·,1.9µM*,45%
CCN(CC)S(=O)(=O)c1cccc(-c2nnc(SCCOc3ccc(Cl)cc3)o2)c1,-7%,5%,10µM*,-24%
NS(=O)(=O)c1ccc(CCNC(=O)COC(=O)c2nc(Cl)ccc2Cl)cc1,2%,·,-14%,-13%
Cc1cc(=O)[nH]c(N2CCCC2)n1,0%,-1%,12µM*,-4%
SMILES,SARS PLpro yeast,NS1 function inh,Pf growth 96h,Pf growth 48h
Cc1ccc2c(c1)-c1ncc(C(=O)c3cc(Br)ccc3O)cc1CO2,-2%,0%,?,1.7µM*
COc1ccc(C2C(C#N)=C(N)N(c3sc4c(c3C#N)CCCC4)C3=C2C(=O)CC(C)(C)C3)cc1 (stereo unspecified),1%,-1%,·,6.6µM*
O=C1/C(=C/c2cccnc2)CC/C1=C\c1cccnc1,0%,·,?,?
COc1cccc(CN(C)C(=O)c2ccccc2SCC(=O)N2CCCC2)c1,0%,·,2%,3%
Cc1nonc1C(=O)N/N=C/c1ccncc1,-1%,0%,8.3µM*,8%
COc1ccc(Oc2nc(-c3cccnc3)nc3ccccc23)cc1,-1%,-3%,?,?
COc1ccc(/C=N/NC(=O)CCSc2nc3ccccc3s2)cc1OC,-2%,-6%,?,-22%
CN(C)c1ccc(/C=C2\CCC/C(=C\c3ccccc3)C2=O)cc1,-29%,5%,?,?
CC(C)(C)c1cc(NC(=O)Nc2ccccc2OC(F)(F)F)no1,6%,10%,?,12µM*
COc1ccc(/C=N/OCc2ccc(Br)cc2)c(OC)c1,-4%,-1%,38%,33%
CNC(=S)N1CCN(c2ccc([N+](=O)[O-])cc2)CC1,-1%,-1%,13µM*,?
CC(=O)Nc1cccc(C(=O)/C=C/c2ccc(/C=C/C(=O)c3cccc(NC(C)=O)c3)cc2)c1,-4%,10%,9.3µM*,2.9µM*
COC(=O)C1=CN(Cc2ccc(OC)c(OC)c2)C=C(C(=O)OC)C1c1cccc(F)c1,-2%,?,10µM*,9.3µM*
O=C(NCc1ccccc1)[C@@H]1C[C@H]1[C@@H](NP(=O)(c1ccccc1)c1ccccc1)c1ccccc1,1%,0%,15µM*,?
CCOc1ccc2nc(N3CCC(C(=O)N4CCN(C(=O)c5ccco5)CC4)CC3)sc2c1,-30%,-11%,?,13µM*
O=C(Nc1ccc(Cl)c(Cl)c1)N(Cc1cccnc1)Cc1ccco1,-28%,-132%,4%,-6%
Cc1ccc(O)c(/C=N/NC(=O)C2=NNC(c3ccccc3)(c3ccccc3)C2)c1,6.3µM*,18%,?,2.9µM*
COc1ccc(/C=C2\CCn3c2nc2cc(C(=O)O)ccc2c3=O)cc1O,16%,?,13µM*,-7%
COc1ccc(CNCC(=O)Nc2cc(OC)cc(OC)c2)cc1,3%,-3%,-22%,?
C=CCOc1ccccc1CNCc1cccnc1,3%,-10%,32%,1%
O=C1[C@H]2[C@@H](c3ccc(F)cc3)N3C(=O)N(c4cccc(F)c4)C(=O)[C@@]3(Cc3ccc(Cl)cc3)[C@H]2C(=O)N1C1CCCCC1,-1%,·,8.3µM*,15µM*
Cc1ccc(S(=O)(=O)N(C)c2ccc(C(=O)NCCc3ccccc3)cc2)cc1,10%,2%,10µM*,?
CCn1cc(S(=O)(=O)CC(=O)Nc2ccc(C)cc2)c2ccccc21,7%,-5%,2.6µM*,6%
COc1ccc([C@@H]2[C@@H]3C(=O)N(C(C)(C)C)C(=O)[C@@H]3[C@]3(C)C(=O)N(c4ccc(C(F)(F)F)cc4)C(=O)N23)cc1,-9%,-15%,?,?
CCOC(=O)N1CCN(C(=O)c2ccc3nc(N4CCCCC4)sc3c2)CC1,-9%,-6%,10µM*,-3%
CCOC(=O)c1sc(-c2ccccc2)cc1NC(=O)Nc1ccc([N+](=O)[O-])cc1,-2%,-10%,?,?
COc1ccc(C(=O)C[n+]2cccc3cc(OC)ccc32)cc1,-2%,-1%,?,9.3µM*
O=C1c2ccccc2C(O)(c2ccccc2)N1c1ccncc1 (stereo unspecified),-1%,-55%,?,12µM*
Cc1cccc(S(=O)(=O)N(CC(=O)Nc2ccccc2C)Cc2ccco2)c1,-2%,2%,12µM*,·
